Data taken from PubChem BioAssay.

Assay: binders of probe aHhip on microarray, primary screen, stem cell growth factor project, biochemical, small-molecule microarray, fluorescence 635/667 (AID 1087);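 further: score merges spot fluorescence at 667nm with spot signal to noise ratio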
Conditions: higher = more signal

First: O=C1C[C@@](C(=O)O)(c2ccc([N+](=O)[O-])cc2)[C@@H](c2ccc(CO)cc2)N1CC12CC3CC(CC(C3)C1)C2
Second: Cc1ccc(S[C@]2(C(=O)O)CC(=O)N(Cc3ccccc3C(F)(F)F)[C@@H]2c2ccc(CO)cc2)cc1
The composite z-score of the first is higher: -0.196 for the first, -0.374 for the second.

Going from COC(=O)c1ccc(OC)c(/C=C\CC(CCc2ccccc2)OC(C)=O)c1 (stereo unspecified) to COCC1=C([C@H](O)CCc2ccccc2)[C@H](CO)[C@@H]2C(=O)N(C)C(=O)[C@@H]2C1, the composite z-score falls from 0.101 to -0.226.

Going from C#CCNS(=O)(=O)N(C)C to CCCC=C(CCC)[C@@H](NS(=O)(=O)c1cccc2cccnc12)c1ccc(C(=O)OC)cc1, the composite z-score rises from 0.208 to 0.754.

First: O=C1CSC(c2cccc([N+](=O)[O-])c2)N1c1ccccc1 (stereo unspecified)
Second: O=C1C2C=CC(C(O)c3ccccn3)N(Nc3ccccc3)C2C(=O)N1c1ccccc1 (stereo unspecified)
The composite z-score of the first is lower: -0.0994 for the first, -0.0003 for the second.

Compared with CCN(CC)c1ccc(N2CC=CC34O[C@@H]5/C=C\CCCOC(=O)C5[C@H]3C(=O)N(CCCCCO)[C@@H]4C2=O)cc1 (stereo partly specified), C[N+](C)(C)CCCCCCNC(=O)[C@H]1C[C@H]2C(=O)N3CCC[C@H]3C(=O)N2[C@H]1c1cccc(OCCO)c1 is higher in composite z-score: -0.0994 for the first, 0.154 for the second.

First: OCc1ccc(-c2cc[n+](Cc3cccc(OC(F)(F)F)c3)cc2)cc1
Second: COC(=O)[C@@]1(Cc2ccccc2)[C@H]2c3cc(C(=O)N4CCCC4)n(Cc4ccc(OC(F)(F)F)cc4)c3C[C@H]2CN1C(=O)c1ccccc1
The composite z-score of the first is lower: -0.0994 for the first, 0.405 for the second.

Going from COC(=O)[C@@]1(Cc2ccc(F)cc2)[C@H]2c3cc(C(=O)N(C)C)n(Cc4ccc(C)c(F)c4F)c3C[C@H]2CN1C(=O)c1ccccc1 to COC(=O)[C@@]1(Cc2ccc(OC)cc2)[C@H]2c3cc(C(=O)N(C)C)n(Cc4cc(F)c(F)c(F)c4)c3C[C@H]2CN1C(=O)c1ccccc1, the composite z-score rises from 0.177 to 0.987.

Compared with CCOC(=O)C[C@H]1[C@H](OC(=O)c2ccc(C(=O)c3ccccc3)cc2)[C@@H](NC(=O)C2CCCCC2)c2cc(OCCCO)ccc2N1C(=O)Cc1ccc(OC)cc1, CCOC(=O)C[C@H]1[C@H](OC(=O)Cc2ccc3c(c2)OCO3)[C@@H](NC(=O)c2ccccc2)c2cc(OCCCO)ccc2N1C(=O)c1ccc2ccccc2n1 is lower in composite z-score: 0.295 for the first, -0.175 for the second.

Going from CCCN1C(=O)[C@@]2(Cc3ccccc3)N=C(c3ccc(OCCCO)cc3)O[C@H]2c2ccccc21 to COCCCNC(=O)[C@@]1(Cc2ccccc2CN=[N+]=[N-])N=C(c2ccc(OCCCO)cc2)O[C@H]1c1ccccc1N=[N+]=[N-], the composite z-score rises from -0.0573 to 0.351.

First: COc1cc(C(O)C2C=CC3C(=O)N(C)C(=O)C3N2NC(=O)OC(C)(C)C)cc(OC)c1OC (stereo unspecified)
Second: CC1(C)[C@@H]2CC(C(O)C3C=CC4C(=O)N(c5ccccc5)C(=O)C4N3Nc3ccccc3F)=C[C@@H]1C2 (stereo partly specified)
The composite z-score of the first is higher: 0.122 for the first, -0.228 for the second.

First: COCC(=C=CC[C@@H](O)c1ccccc1OCCO)C[C@@H](O)c1ccccn1
Second: C=C(COC)C(=O)CC[C@H](OC(=O)c1ccccc1-c1ccccc1C(=O)O)c1ccc(OCCO)cc1
The composite z-score of the first is higher: 0.0156 for the first, -0.236 for the second.

Compared with C[N+](C)(C)CCCC[C@@H]1NC(=O)[C@@H]2C[C@H](C(=O)O)[C@H](c3cccc(OCCO)c3)N2C1=O, C=C(C(=O)CC[C@H](OC(=O)c1cccnc1)c1ccc(OCCO)cc1)C(C)C is higher in composite z-score: -0.245 for the first, 0.0881 for the second.

Going from C=CCC(OC(C)=O)[C@@H]1[C@@H](N(Cc2ccc(-c3cccc(C(F)(F)F)c3)o2)C(=O)c2cccc3ccccc23)c2cc(OCCCO)ccc2N1C(=O)c1ccc(-c2ccccc2)cc1 (stereo partly specified) to C=CCC(OC(C)=O)[C@@H]1[C@@H](N(Cc2ccc(-c3ccccc3)cc2)C(=O)Cc2ccc(OC)cc2)c2cc(OCCCO)ccc2N1C(=O)c1ccc(-c2ccccc2)cc1 (stereo partly specified), the composite z-score rises from 0.0749 to 0.259.

Going from COCCCNC(=O)[C@@]1(C)c2ccccc2C(=O)N(c2ccc(C)cn2)[C@H]1c1ccc(CO)cc1 to Cc1ccc(N2C(=O)c3ccccc3[C@](C)(C(=O)NC(C)C)[C@@H]2c2ccc(CO)cc2)nc1, the composite z-score rises from -0.439 to 0.119.

First: C=CC[C@]1(C(=O)NCC(O)CO)N=C(c2ccc(OCCCO)cc2)O[C@H]1c1ccccc1N=[N+]=[N-] (stereo partly specified)
Second: NC(=O)[C@@H]1[C@H]2C(=O)O[C@H](c3ccccc3)[C@H](c3ccccc3)N2[C@H](c2ccccc2OCCO)[C@@]12C(=O)Nc1ccc(C#CCCO)cc12
The composite z-score of the first is higher: 0.23 for the first, -0.236 for the second.

First: COc1ccc(CCNC(=O)[C@@H]2c3ccccc3C(=O)N(Cc3ccccc3)[C@H]2c2ccc(CO)cc2)cc1
Second: COc1cc2c(cc1OC)CN(C(=O)[C@@H]1[C@H]3C(=O)O[C@H](c4ccccc4)[C@H](c4ccccc4)N3[C@H](c3ccc(OCCO)cc3)[C@@]13C(=O)Nc1ccc(C#CCCO)cc13)CC2
The composite z-score of the first is higher: 3.74 for the first, 0.169 for the second.

Going from COC(=O)C(CC#Cc1ccc2c(c1)[C@]1(C(=O)N2)[C@H](c2ccccc2OCCO)N2[C@H](c3ccccc3)[C@H](c3ccccc3)OC(=O)[C@H]2[C@@H]1C(=O)Nc1nc2ccccc2s1)C(=O)OC to O=C1O[C@H](c2ccccc2)[C@H](c2ccccc2)N2[C@H]1[C@@H](C(=O)N1CCN(c3ncccn3)CC1)[C@]1(C(=O)Nc3ccc(C#CCCO)cc31)[C@H]2c1ccc(OCCO)cc1, the composite z-score falls from 0.0329 to -0.0994.

Going from C=C(COC)C(=O)CC[C@H](OC(=O)c1ccccc1-c1ccccc1C(=O)O)c1ccc(CO)o1 to CO[C@H]1O[C@H](CO)[C@@H](OC(=O)c2ccc(Br)cc2)[C@@H]2OC(=O)[C@H](Cc3cccc(Br)c3)C/C=C/C[C@@H](Cc3cccc(Br)c3)C(=O)O[C@@H]12, the composite z-score rises from -0.0618 to 0.319.
